# Rows were chosen to be rich in hits. Some 2.5% of all compounds tested hit in one or more screens of this group.
# UHRF1 MBD2 ctr – UHRF1 methyl-DNA binding inhibition; Q96T88; UHRF1 binding to methylated oligo, TR-FRET; inhibition, % at 4.4 µM; 370,000 compounds, 0.75% hits; in the data active = inhibition above about 21%;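 note: UHRF1 SRA domain binding a hemimethylated CpG hairpin DNA probe; 0% = median of test compound wells and 100% = reference inhibitor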
# LEDGF integ inh – blocks HIV-1 LEDGF/p75-dependent DNA integration. AID 743269. inhibition, % at 3.7 µM. TR-FRET IN-LEDGF/p75 DNA integration, Eu/Cy5. 370,000 compounds, 0.64% hits;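 active = inhibition above the screen-wide mean plus 3 SD, cut at about 13% in these data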;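 note: signal is the Cy5 over europium emission ratio at 671 and 618 nm; 0% = plate median of compound wells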
# PRMT1 FP inh – PRMT1 (human) inhibition, primary screen. Q99873. recombinant PRMT1, activity-based probe fluorescence polarization. inhibition, % at 2.79 µM. 370,000 compounds, 1.3% hits. AID 652257;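 active = inhibition above about 21% made by adding two undisclosed values, limit read from the data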
# MBD2 inh – blocks human MBD2 binding to methylated DNA; TR-FRET, MBD2 binding to methylated oligonucleotide; AID 686964; inhibition, % at 4.4 µM; Q9UBB5; 370,000 compounds, 0.31% hits; in the data active = inhibition above about 13%
# Target sequence (Q9UBB5 whole entry, looked up): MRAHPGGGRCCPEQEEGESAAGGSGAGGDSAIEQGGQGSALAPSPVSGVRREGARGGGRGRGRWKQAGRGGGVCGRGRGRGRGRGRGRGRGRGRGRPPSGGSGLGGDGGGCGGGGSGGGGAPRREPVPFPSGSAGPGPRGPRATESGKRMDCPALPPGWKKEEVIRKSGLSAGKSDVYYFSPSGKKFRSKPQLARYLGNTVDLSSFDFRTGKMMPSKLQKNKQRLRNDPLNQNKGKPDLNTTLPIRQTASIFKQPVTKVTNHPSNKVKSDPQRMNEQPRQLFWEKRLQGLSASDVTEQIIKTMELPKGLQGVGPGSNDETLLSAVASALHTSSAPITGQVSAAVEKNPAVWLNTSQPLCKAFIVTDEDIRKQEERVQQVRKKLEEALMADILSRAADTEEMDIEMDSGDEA
# IN multimer up – activates HIV-1 integrase multimerization in LEDGF counter-screen. shares compounds with LEDGF integ inh. TR-FRET HIV-1 integrase multimerization, biochemical. activation, % at 7.7 µM. 2,000 compounds, 17% hits. AID 1053131; in the data active = activation above about 8.9%
# TR-FRET interf – optically interferes with TR-FRET readout in LEDGF counter-screen; inhibition, % at 7.7 µM; shares compounds with LEDGF integ inh; 2,000 tested, under 10 active; AID 1053135; TR-FRET optical interference counterscreen, HIV-1 IN multimerization;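 active = inhibition above the mean over all tested compounds plus 3 SD, which no compound reached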;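 note: 0% = integrase with antibodies and DMSO and 100% = antibodies without integrase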
# IN-LEDGF confirm – LEDGF/p75-dependent HIV-1 integration inhibition, confirmation. TR-FRET LEDGF/p75-dependent HIV-1 integration, biochemical. 2,000 compounds, 36% hits. shares compounds with LEDGF integ inh. inhibition, % at 3.7 µM; in the data active = inhibition above about 14%
# An asterisk follows results filed as active; x = not tested or not shown.
SMILES,UHRF1 MBD2 ctr,LEDGF integ inh,PRMT1 FP inh,MBD2 inh,IN multimer up,TR-FRET interf,IN-LEDGF confirm
Oc1ccc(Br)cc1CNc1cccc2cccnc12,-3.4,13.9*,-2.3,-16.0,2.3,-8.4,6.7
COc1ccc(NC(=O)CN(c2ccccc2C)S(C)(=O)=O)c(OC)c1,1.0,-3.0,0.6,-0.8,x,x,x
Cc1ccc(C=Nc2ccc(N(C)C)cc2)o1,1.5,15.1*,12.3,-11.4,0.7,-2.4,4.4
CC(=O)c1ccc(NC(=S)NC(=O)Cc2ccc(Cl)cc2)cc1,3.8,14.9*,0.1,0.0,8.0,-28.4,-3.4
Cc1ccc(C(=O)Nc2nc(-c3ccccc3)c(-c3ccccc3)o2)cc1,0.9,20.6*,1.8,-3.8,0.3,-1.5,22.5*
CCN(CC)C(=O)C1=C(C)N(Cc2ccc(C(C)(C)C)cc2)C(=O)C(CC(=O)NC(c2ccccc2)c2ccccc2)C1 (configuration not stated),1.2,69.7*,0.0,-2.6,1.0,-5.2,-10.1
Oc1ccc(Br)cc1-c1cc(-c2ccccc2Cl)[nH]n1,6.4,25.5*,6.4,7.0,1.1,-5.8,-3.7
O=C(NC12CC3CC(CC(C3)C1)C2)N1CCN(c2ccccn2)CC1,-0.5,49.4*,-0.8,3.9,-0.2,1.0,-7.5
O=C(CCCOc1ccc(Br)cc1)NCCc1ccc(OC(F)F)cc1,-0.9,1.0,4.1,-7.2,x,x,x
CCN(CC(=O)Nc1ccc(NC(C)=O)cc1)C(=O)c1cccc2ccccc12,-0.6,-1.5,-2.1,-1.6,x,x,x
NS(=O)(=O)c1ccc(CCN2C(=O)CCC2=O)cc1,-0.5,3.2,-5.6,-5.4,x,x,x
Cc1c(C(N)=O)sc2ncn(CC(=O)NCCc3ccccc3)c(=O)c12,-3.3,2.2,-0.4,-3.4,x,x,x
CC(C)c1ccc(CN(C)C(=O)c2ccc(S(=O)(=O)NCc3ccco3)cc2)cc1,15.2,-1.3,-0.2,6.2,x,x,x
CC(NC1=CC(=O)c2cccnc2C1=O)C(O)c1ccccc1 (configuration not stated),2.0,36.3*,5.3,-12.7,3.5,-12.5,66.0*
COc1cc(N)c2ncccc2c1OC,0.0,27.4*,-1.5,-8.7,3.3,-16.8,-2.9
CCOC(=O)CSc1nc(Cc2ccccc2)nc2ccccc12,0.5,2.1,0.7,-3.1,x,x,x
O=S(=O)(NN=Cc1ccc(O)cc1O)c1cc(Cl)c(Cl)cc1Cl,0.1,-6.5,6.0,3.2,x,x,x
O=C(Nc1ccc(F)c(Cl)c1)C1CC2CCC1C2 (configuration not stated),-2.4,2.8,0.2,-0.3,x,x,x
O=C(Cn1cncn1)N/N=C/c1ccc(Cl)cc1,1.4,-2.8,-0.8,1.9,x,x,x
C(=Nc1ccc(N2CCOCC2)cc1)c1c[nH]c2ccccc12,-1.8,22.9*,-0.6,-8.2,-0.6,3.1,7.4
O=C(NCCN1CCOCC1)c1ccc(NC(=O)C2COc3ccccc3O2)cc1 (configuration not stated),2.8,-1.4,3.8,1.3,x,x,x
COc1ccc(C(=O)N(c2ccc(OC)cc2)S(=O)(=O)c2cccs2)cc1,0.6,23.9*,-2.6,-8.0,0.3,-1.7,-1.8
Cc1cc(/C=N/O)c(C)n1-c1ccc(Br)cc1,-1.7,17.7*,0.3,0.9,-0.5,2.2,-4.6
O=C1CSC(=S)N1/N=C/c1ccc(C(F)(F)F)cc1,-2.0,6.1,16.5,-1.2,x,x,x
O=C(CCC1CCCCC1)Nc1nccs1,-1.4,20.9*,-2.4,1.3,0.0,-0.1,-3.8
SMILES,UHRF1 MBD2 ctr,LEDGF integ inh,PRMT1 FP inh,MBD2 inh,IN multimer up,TR-FRET interf,IN-LEDGF confirm
CC1=C(C(=O)N2CCCCCC2)CC(CC(=O)NCCCN(C)C)C(=O)N1Cc1ccc(C(C)(C)C)cc1 (configuration not stated),3.6,-4.2,6.9,0.9,x,x,x
O=C(CSc1nc2ccsc2c(=O)n1Cc1ccc(C(=O)O)cc1)NCc1ccco1,2.1,1.5,1.7,-0.1,x,x,x
Nn1cnnc1N/N=C/c1cc(Br)cc(Br)c1O,4.0,44.4*,3.1,4.2,0.7,-2.1,-15.9
Cc1cccc(C(=O)NC(=S)Nc2ccc(N3CCOCC3)cc2)c1,1.9,20.5*,-1.5,-3.9,4.6,-23.3,-7.0
COc1cccc(NC(=O)CN(C)C(=O)Cc2ccc3c(c2)OCCO3)c1,-1.6,92.5*,-3.8,1.9,-1.7,8.4,-1.9
CN(c1ccc(C(=O)COC(=O)C2CC2)cc1)S(C)(=O)=O,2.1,30.6*,-2.5,1.7,0.0,0.0,1.0
O=c1/c(=C/c2ccco2)sc2n1CN(c1ccccc1)CN=2,-2.1,17.4*,9.0,-6.5,1.5,-7.7,4.3
C=CCn1c(COc2ccccc2)nnc1SCC(=O)O,-1.9,2.5,3.2,-2.5,x,x,x
Oc1c(Br)cc(Br)cc1CNc1cccc2cccnc12,-1.6,39.5*,12.2,-15.8,0.4,-1.4,21.3*
COc1cc(NC(=O)c2cccc(C)c2)ccc1NC(=O)c1cc2ccccc2o1,1.6,-2.5,-3.3,1.4,x,x,x
O=C1COc2ccc(C(=O)COc3ccc([N+](=O)[O-])cc3)cc2N1,0.0,2.7,-12.8,-2.2,x,x,x
CCOC1=C2[C@@H](CN(S(=O)(=O)c3ccccc3C)[C@H]2c2ccc(Cl)cc2)[C@H]2C(=O)N(c3ccccc3)C(=O)[C@H]2C1,-1.1,37.5*,-0.8,-3.6,0.6,-2.9,-9.0
CCOC(=O)C1=C(C)NC(=O)/C1=C\N(C)C,-3.6,-1.4,4.3,-3.7,x,x,x
C[C@@H]1CN([C@@H](C)CO)C(=O)CCCn2nncc2CO[C@H]1CN(C)Cc1ccccc1,1.7,-2.6,0.5,-5.5,x,x,x
CC[n+]1ccc(/C=C2\Sc3ccccc3N2CCCS(=O)(=O)[O-])c2ccccc21,-9.5,2.4,2.0,-9.9,x,x,x
Cc1ccc(-n2c(COc3ccccc3)nnc2SCC(=O)Nc2ccccc2-c2ccccc2)cc1,-1.0,0.9,-1.2,3.0,x,x,x

# Compound activity: PubChem BioAssay, The Scripps Research Institute Molecular Screening Center
